Test results from PubChem BioAssay AID1851 (National Center for Advancing Translational Sciences (NCATS), 2009).
Out of some 16,000 compounds screened, about 2,600 (16%) were called active. Another 20% or so got no clear call; they are omitted. Calls come from the whole dose curve; as a rule, active = well fitted curve in the direction sought with a large enough effect; inconclusive = small, poorly fitted or top-dose-only effect, or effect the other way; inactive = no such curve, though single readings can be large or run the other way. These entries were drawn from the full list.

Target: Cytochrome P450 2D6 (Homo sapiens) (UniProt P10635)
Assay: Cytochrome panel assay with activity outcomes
Conditions: recombinant CYP, pro-luciferin dealkylation, luminescence, p450-cyp2d6; series mostly up to 57.1 µM
% is set by controls: 0 for no effect and ±100 for the full control effect.

Sequence of Cytochrome P450 2D6 (Homo sapiens) (P10635 whole entry, looked up): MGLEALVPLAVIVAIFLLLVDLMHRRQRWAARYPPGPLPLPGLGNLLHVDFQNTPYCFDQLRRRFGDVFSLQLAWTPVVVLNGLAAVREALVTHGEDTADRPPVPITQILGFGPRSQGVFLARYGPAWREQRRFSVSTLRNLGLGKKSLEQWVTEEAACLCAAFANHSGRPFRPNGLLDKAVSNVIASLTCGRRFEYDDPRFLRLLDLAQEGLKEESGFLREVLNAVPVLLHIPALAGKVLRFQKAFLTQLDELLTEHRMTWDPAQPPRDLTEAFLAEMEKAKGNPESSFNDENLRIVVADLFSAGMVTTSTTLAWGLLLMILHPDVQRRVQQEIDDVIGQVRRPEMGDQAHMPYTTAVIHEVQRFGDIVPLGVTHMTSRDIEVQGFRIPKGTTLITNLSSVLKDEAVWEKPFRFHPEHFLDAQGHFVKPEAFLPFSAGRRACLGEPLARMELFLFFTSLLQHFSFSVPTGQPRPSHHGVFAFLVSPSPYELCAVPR

Compound	AC50	activity, negative = inhibition
COc1ccc(CNc2ncncc2-c2ccccc2C)c(OC)c1	12.6 µM (active)	–
Cn1cnnc1SCC(=O)n1c2ccccc2c2ccccc21	inactive	–
COC(=O)[C@H](C)NC(=O)C/C=C\[C@@H](C)[C@H]1C=C[C@H](O)[C@@H](CO)O1	–	3.59% [at 11.4 µM] (inactive)
Cc1noc(NS(=O)(=O)c2ccc(N/C=C/C(=O)c3ccc4c(c3)OCO4)cc2)c1C	inactive	–
Fc1ccccc1NC(=S)NCCc1ccccc1	15.8 µM (active)	–
COc1ccc(Nc2cc(=O)n(C3CCCCC3)c(=O)[nH]2)c(OC)c1	inactive	–
N[C@@H](C(=O)O)c1ccc(C(=O)O)c(O)c1	inactive	–
Oc1ccc(Cc2nccc3cc(O)c(O)cc23)cc1O	1.26 µM (active)	–
c1cncc(-c2nc(NCCN3CCOCC3)c3ccccc3n2)c1	10 µM (active)	–
CSCC[C@@H]1NC(=O)C/C=C\[C@@H](C)COC(=O)[C@H](C)COC1=O	–	10.5% [at 11.4 µM] (inactive)
COc1cc(C2NC(=O)NC(O)(C(F)(F)F)C2C(=O)c2ccc(Cl)cc2)ccc1O (configuration not stated)	inactive	–
CC(=O)CC(=O)[C@@]1(O)CC[C@@H]2[C@@H]3C=C(C)C4=CC(=O)CC[C@@H]4[C@H]3CC[C@]21C	inactive	–
Cn1c(=O)c(-c2cccs2)nc2cnc(N3CCNCC3)nc21	inactive	–
Cc1n[nH]c(=S)n1/N=C/c1ccccc1OCc1ccc(Cl)cc1	inactive	–
CCOc1cc(C2NN=C(c3ccccc3)S2)ccc1OCc1ccccc1Cl (configuration not stated)	inactive	–
CO[C@H]1COC(=O)C/C=C\[C@H](C)[C@@H](NS(=O)(=O)c2ccc(C)cc2)COC(=O)CCC[C@@H]1C	–	8.76% [at 11.4 µM] (inactive)
COc1ccccc1NC(=O)Cn1nnc(-c2ccccc2NC(=O)c2cc3ccccc3oc2=O)n1	inactive	–
Cc1cc(C)c2nc3c(c([C@H](O)[C@@H]4CCCCN4)c2c1)CC/C3=C/c1ccc(Cl)cc1	–	0.19% [at 11.4 µM] (inactive)
O=c1c(-c2ccccc2)nc2cnc(N3CCOCC3)nc2n1C1CC1	inactive	–
CN1CCN(c2ncc3nc(-c4ccccc4)c(=O)n(Cc4cccs4)c3n2)CC1	inactive	–
COc1ccccc1-c1nccc(NCc2ccccc2)n1	3.98 µM (active)	–

Compound	AC50	activity, negative = inhibition
O=S(=O)(Nc1ccc(Cc2ccncc2)cc1)c1cccs1	0.355 µM (active)	–
COc1ccc(-c2csc(NC(=O)CCn3cnc4ccccc4c3=O)n2)cc1OC	inactive	–
O=C(c1cc(C(F)(F)F)cc(C(F)(F)F)c1)N1CCC[C@@]2(CCN(Cc3nccs3)C2)C1	inactive	–
CC1=C(C(=O)N2CCCCCC2)C2(CCC(C)CC2)OC1=O (configuration not stated)	inactive	–
NS(=O)(=O)c1ccc(NCc2ccccc2OCc2ccccc2F)cc1	15.8 µM (active)	–
Cc1onc(-c2ccccc2Cl)c1C(=O)NCC(=O)O	inactive	–
O=C1Nc2ccccc2Nc2ncccc21	inactive	–
CCNc1ncc2nc(-c3cc(F)cc(F)c3)c(=O)n(-c3ccccc3)c2n1	0.1 µM (active)	–
Cc1ccc(S(=O)(=O)N[C@@H]2COC(=O)C/C=C\[C@H](C)COC(=O)N[C@@H](C)C(=O)C/C=C\[C@H]2C)cc1	–	2.75% [at 11.4 µM] (inactive)
CCCC(=O)N1CCN(c2ccc(NC(=O)c3sc4ccccc4c3Cl)cc2)CC1	inactive	–
O=C(O)CC12C[C@H]3C[C@@H](CC(O)(C3)C1)C2	–	1.29% [at 11.4 µM] (inactive)
O=C1Nc2cc(Cl)c(Cl)cc2N(O)N1c1ccc(Cl)c(Cl)c1	inactive	–
Cc1ccc(C)n1N1C(=O)/C(=C\c2ccc(Cl)cc2)SC1=S	inactive	–
COC(=O)c1c(C)nc2ccccc2c1C(=O)O	inactive	–
CCOC(=O)c1c(-c2ccc(OC)cc2)csc1NC(=O)CCN1C(=O)c2ccccc2C1=O	inactive	–
FC(F)(F)c1cccc(N2CCN(CC3CC4C=CC3C4)CC2)c1 (configuration not stated)	2.51 µM (active)	–
CN(Cc1ccco1)c1cc(-c2cccnc2)ncn1	inactive	–
Cc1sc2c(c1C)c(=O)n(-c1ccccc1)c1nnc(C)n21	inactive	–
Cc1ccc(-n2c(N)c(C(=O)NCc3ccco3)sc2=S)cc1	inactive	–
C/C(CCC(=O)OC[C@@H]1O[C@H](C#Cc2ccccc2)C=C[C@@H]1Oc1ccc(C)cc1)=N/OC[C@@H](O)[C@H]1O[C@H]2OC(C)(C)O[C@H]2[C@@H]1O	–	14.6% [at 11.4 µM] (inactive)
COc1ccc(S(=O)(=O)N2CCCCCC2)cc1N(C)S(=O)(=O)c1ccc(Cl)cc1	inactive	–

Compound	AC50	activity, negative = inhibition
COc1ccc(O[C@H]2C=C[C@@H](c3ccccc3)O[C@@H]2CO/N=C(\C)CCN2CCCc3nc(C)c(C)cc32)cc1	3.16 µM (active)	–
O=C1C(O)=C(O)C(=O)C(O)=C1O	–	3.02% [at 25.6 µM] (inactive)
OC[C@@H]1NC[C@@H](O)[C@@H](O)[C@H]1O	inactive	–
N[C@H](C(=O)O)c1ccc(O)c(C(=O)O)c1	inactive	–
COc1ccc(-n2c(=O)c(-c3cn(C)c4ccccc34)nc3cnc(OC)nc32)cc1	inactive	–
CCOC(=O)Cc1csc(NS(=O)(=O)c2ccccc2)n1	inactive	–
Cc1ccc(-c2nn(C)c(=O)c3ccccc23)cc1CNC(=O)Cn1nc(-c2ccccc2)c2ccccc2c1=O	inactive	–
C/C(CC(=O)NCc1ccco1)=N\NC(=O)Cc1ccc(Cl)cc1	inactive	–
CC(=O)N[C@@H](Cc1c[nH]c2ccccc12)C(=O)OCc1cc(C(F)(F)F)cc(C(F)(F)F)c1	inactive	–
COc1cccc(CSCC(=O)O)c1	–	14.7% [at 11.4 µM] (inactive)
COC(=O)N1CCC2(CCN(C(=O)NC(C)C)CC2)CC1	inactive	–
CCN(CC)C(=O)Cn1cnc([N+](=O)[O-])n1	inactive	–
CCN1C(=O)[C@H]2[C@H]3[C@H](O)[C@H](O)C/C(=N/NC(=O)OCc4ccccc4)[C@H]3CC[C@@H]2C1=O	–	1.32% [at 11.4 µM] (inactive)
O=C1CC(c2ccc3c(c2)OCO3)Sc2nc3ccccc3n21 (configuration not stated)	8.91 µM (active)	–
Cc1ccc(OCC(=O)Nc2ccccc2N2CCOCC2)c(C)c1	inactive	–
CCOc1ccc(NC(=O)Cn2nnc(C(=O)NCc3ccccc3OC)c2N)cc1	inactive	–
CC(Oc1ccc(-c2ccccc2)c(F)c1)c1ccn(S(=O)(=O)c2ccc(Cl)cc2)n1 (configuration not stated)	inactive	–
CN(C)S(=O)(=O)Oc1cccc(C(=O)Nc2ccc(Cl)c(Cl)c2)c1	inactive	–
CN(C)CCn1nnnc1SCC1=C(C(=O)O)N2C(=O)[C@@H](NC(=O)Cc3csc(N)n3)[C@@H]2SC1	inactive	–
COc1cccc(/C(O)=C2/C(=O)C(=O)N(c3ccccn3)C2c2ccc(OC)c(OC)c2)c1 (configuration not stated)	inactive	–
